“And” between values parts separate entries of the source, which are not always exact repeats. Equal entries are not always repeated. Inconclusive results are not listed. The source holds several records for some structures; these can differ, active in one and inactive in another. The source made the active and inactive calls. How the source made its calls: active means hit-call score of the fitted dose curve at least 0.9, where 1 is the maximum; inconclusive means response in the unintended direction; inactive means score below 0.9.
What was measured:
[1] = biological target: Estrogen receptor beta (Homo sapiens) (UniProt Q92731); experiment: OT_ER_ERbERb_0480: Odyssey Thera (OT) 8-hour HEK293T Protein-Complementation Assay for Estrogen Receptor-beta/-beta Homodimer (AID 2283357);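 further: active means signal gain over DMSO baseline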
In short: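 Fluorescence intensity, nuclear for agonists and nuclear plus cytoplasmic for antagonists, was quantified by laser scanning cytometry versus vehicle after 8 h treatment. The cells were HEK293T stably carrying ER beta LBD fragment-complementation partners.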

[2] = biological target: human Peroxisome Proliferator-activated Receptor alpha (PPARa), PPARA (gene 5465) (UniProt Q07869); experiment: NVS_NR_hPPARa: NovaScreen (NVS) Nuclear Receptor Binding Assay for human Peroxisome Proliferator-activated Receptor alpha (PPARa) (AID 2283359);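 further: activity means loss of TR-FRET signal versus DMSO baseline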
In short: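 Cell-free TR-FRET binding assay with extracted PPARα protein, read 1 h after dosing. Primary screen in duplicate at 25 uM, with actives retested in concentration series. Loss of signal versus DMSO.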

[3] = biological target: human Thyroid Receptor Alpha (TRa), THRA (gene 7067) (UniProt P10827); experiment: NVS_NR_hTRa_Antagonist: NovaScreen (NVS) Nuclear Receptor Binding Assay for human Thyroid Receptor Alpha Antagonism (TRa) (AID 2283362)
In short: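 Actives from a duplicate 25 uM single-point screen were retested in concentration series. The cell-free antagonist-format binding assay was read by AlphaLISA chemiluminescence at 1 h, scored as signal loss relative to DMSO.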

[4] = biological target: rat Androgen Receptor (AR), Ar (gene 24208) (UniProt P15207); experiment: NVS_NR_rAR: NovaScreen (NVS) Nuclear Receptor Binding Assay for rat Androgen Receptor (AR) (AID 2283366)
In short: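 Cell-free radioligand binding on extracts of prostate from testosterone-pretreated rats, read by filter-based scintillation counting 18 h after dosing. Loss of bound signal fitted positively versus DMSO; primary screen in duplicate at 25 uM, actives followed up in concentration series.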

PGR (gene 5241) = PGR (gene 5241) (UniProt P06401); experiment: NVS_NR_hPR: NovaScreen (NVS) Nuclear Receptor Binding Assay for human Progestron Receptor (PR) (AID 2283360);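 further: active means loss of bound radioligand signal versus DMSO baseline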
In short: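 Competitive displacement of a labelled radioligand from T47D-derived receptor protein is measured in a cell-free format. Initial testing uses 25 uM in duplicate, with positive and negative controls on every plate.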

[5] = biological target: Retinoic acid receptor alpha (Homo sapiens) (UniProt P10276); experiment: NVS_NR_hRARa_Agonist: NovaScreen (NVS) Nuclear Receptor Binding Assay for human Retinoic Acid Alpha Receptor Agonism (RAR) (AID 2283361)
In short: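 Cell-free TR-FRET binding readout with extracted receptor protein, read 2 hours after dosing; gain-of-signal fitted relative to DMSO. Screened in duplicate at 25 uM, actives then run in concentration-response.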

[6] = biological target: Glucocorticoid receptor (Homo sapiens) (UniProt P04150); experiment: NVS_NR_hGR: NovaScreen (NVS) Nuclear Receptor Binding Assay for human Glucocorticoid Receptor (GR) (AID 2283363)
Procedure: NVS_NR_hGR is a biochemical, single-readout assay that uses extracted gene-proteins in a cell-free assay. Measurements were taken 16 hours after chemical dosing in a 96-well plate.NVS_NR_hGR is one of one assay component(s) measured or calculated from the NVS_NR_hGR assay. It is designed to make measurements of radioligand binding, a form of binding reporter, as detected with scintillation counting signals by Filter-based radiodetection technology.Data from the assay component NVS_NR_hGR was analyzed into 1 assay endpoint. This assay endpoint, NVS_NR_hGR, was analyzed in the positive analysis fitting direction relative to DMSO as the negative control and baseline of activity. Using a type of binding reporter, loss-of-signal activity can be used to understand changes in the binding as they relate to the gene NR3C1. Furthermore, this assay endpoint can be referred to as a primary readout, because the performed assay has only produced 1 assay endpoint. To generalize the intended target to other relatable targets, this assay endpoint is annotated to the nuclear receptor intended target family, where the subfamily is steroidal.
Binding assays used specific radioligands (tritiated, iodinated) with non-radioactive competitive displacement ligands in agonist or antagonist protocols (as indicated) and various reference compounds and inhibitors to titrate specific binding to receptors and transporters. Most enzyme assays (CYPs, kinases, phosphatases, proteases, HDACs) used recombinant protein and specific substrates (fluorescence mostly, some colorimetric and radioactive) and inhibitors, followed by a biochemical separation of substrate and product. All assays for the biochemical HTS were initially run in duplicate at a single concentration (10 uM for CYP450 assays and 25 uM for all others). […] Each assay was run with positive and negative controls, and concurrent controls on every plate. The follow-up (secondary) screen tested active chemical-pairs in concentration series, as well as a few additional assays not tested in the primary screen, some selected negative inactives, and several cases re-run in the concentration series for confirmatory purposes.

[7] = biological target: Nuclear receptor subfamily 1 group I member 2 (Homo sapiens) (UniProt O75469); experiment: NVS_NR_hPXR: NovaScreen (NVS) Nuclear Receptor Binding Assay for human Pregnane X Receptor (PXR) (AID 2283365);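 further: a drop in FRET signal versus DMSO baseline means the compound binds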
In short: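 Human PXR binding measured by TR-FRET in a cell-free format, 2 h exposure. Single-concentration duplicates at 25 uM preceded concentration-response retests of actives; endpoint fitted positively relative to DMSO, loss of signal indicating binding.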

[8] = biological target: guinea pig Sigma Receptor, Non-selective Binding, SIGMAR1 (gene 100135589) (UniProt Q60492); experiment: NVS_OR_gSIGMA_NonSelective: NovaScreen (NVS) Nuclear Receptor Binding Assay for guinea pig Sigma Receptor, Non-selective Binding (AID 2283367)
In short: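 Radioligand displacement on guinea pig brain membranes, read by filter-based scintillation counting 1 h after dosing. Loss of signal versus DMSO; initial duplicate single-point screen at 25 uM, actives followed in concentration series.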

Retinoic acid receptor alpha (Homo sapiens), sequence (P10276 whole entry, looked up): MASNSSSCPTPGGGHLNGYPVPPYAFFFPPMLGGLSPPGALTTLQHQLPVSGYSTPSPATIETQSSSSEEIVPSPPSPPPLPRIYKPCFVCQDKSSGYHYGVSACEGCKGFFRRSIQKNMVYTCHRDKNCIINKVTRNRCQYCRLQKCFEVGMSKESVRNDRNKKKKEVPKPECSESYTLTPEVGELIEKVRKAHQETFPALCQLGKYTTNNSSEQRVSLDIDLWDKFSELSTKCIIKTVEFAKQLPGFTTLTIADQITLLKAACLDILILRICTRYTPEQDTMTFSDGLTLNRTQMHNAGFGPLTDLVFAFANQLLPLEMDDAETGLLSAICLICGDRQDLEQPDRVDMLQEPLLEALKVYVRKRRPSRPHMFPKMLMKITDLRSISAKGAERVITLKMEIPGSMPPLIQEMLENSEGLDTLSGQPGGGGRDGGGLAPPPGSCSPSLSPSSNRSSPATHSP
Estrogen receptor beta (Homo sapiens), sequence (Q92731 whole entry, looked up, the tested form may be a part): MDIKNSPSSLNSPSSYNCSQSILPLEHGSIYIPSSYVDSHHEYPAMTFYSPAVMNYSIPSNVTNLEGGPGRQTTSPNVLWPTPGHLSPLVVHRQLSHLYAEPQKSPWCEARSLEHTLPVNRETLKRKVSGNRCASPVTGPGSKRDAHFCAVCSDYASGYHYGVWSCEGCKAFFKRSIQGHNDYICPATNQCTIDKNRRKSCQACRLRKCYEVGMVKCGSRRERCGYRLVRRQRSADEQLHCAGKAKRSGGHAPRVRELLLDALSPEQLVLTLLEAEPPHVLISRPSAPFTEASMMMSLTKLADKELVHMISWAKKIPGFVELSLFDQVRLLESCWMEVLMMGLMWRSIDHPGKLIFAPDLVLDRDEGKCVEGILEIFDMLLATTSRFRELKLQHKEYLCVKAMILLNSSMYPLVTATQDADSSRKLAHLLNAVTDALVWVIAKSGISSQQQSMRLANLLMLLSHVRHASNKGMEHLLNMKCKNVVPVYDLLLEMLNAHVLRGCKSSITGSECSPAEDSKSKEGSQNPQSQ
human Peroxisome Proliferator-activated Receptor alpha (PPARa), PPARA (gene 5465), sequence (Q07869 whole entry, looked up): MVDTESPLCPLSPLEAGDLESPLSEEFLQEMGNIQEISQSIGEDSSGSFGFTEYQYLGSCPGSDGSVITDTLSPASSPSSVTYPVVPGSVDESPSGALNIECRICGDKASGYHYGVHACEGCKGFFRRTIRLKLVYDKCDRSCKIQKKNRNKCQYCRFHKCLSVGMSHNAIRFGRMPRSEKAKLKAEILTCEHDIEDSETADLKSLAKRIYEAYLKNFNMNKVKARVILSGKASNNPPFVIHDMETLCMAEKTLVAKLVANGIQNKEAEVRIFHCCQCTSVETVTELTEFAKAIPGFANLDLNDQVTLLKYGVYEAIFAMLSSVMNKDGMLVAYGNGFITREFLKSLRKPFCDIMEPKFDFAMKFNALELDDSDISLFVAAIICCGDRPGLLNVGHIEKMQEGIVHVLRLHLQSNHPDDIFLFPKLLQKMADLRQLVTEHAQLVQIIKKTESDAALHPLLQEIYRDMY
PGR (gene 5241), sequence (P06401 whole entry, looked up): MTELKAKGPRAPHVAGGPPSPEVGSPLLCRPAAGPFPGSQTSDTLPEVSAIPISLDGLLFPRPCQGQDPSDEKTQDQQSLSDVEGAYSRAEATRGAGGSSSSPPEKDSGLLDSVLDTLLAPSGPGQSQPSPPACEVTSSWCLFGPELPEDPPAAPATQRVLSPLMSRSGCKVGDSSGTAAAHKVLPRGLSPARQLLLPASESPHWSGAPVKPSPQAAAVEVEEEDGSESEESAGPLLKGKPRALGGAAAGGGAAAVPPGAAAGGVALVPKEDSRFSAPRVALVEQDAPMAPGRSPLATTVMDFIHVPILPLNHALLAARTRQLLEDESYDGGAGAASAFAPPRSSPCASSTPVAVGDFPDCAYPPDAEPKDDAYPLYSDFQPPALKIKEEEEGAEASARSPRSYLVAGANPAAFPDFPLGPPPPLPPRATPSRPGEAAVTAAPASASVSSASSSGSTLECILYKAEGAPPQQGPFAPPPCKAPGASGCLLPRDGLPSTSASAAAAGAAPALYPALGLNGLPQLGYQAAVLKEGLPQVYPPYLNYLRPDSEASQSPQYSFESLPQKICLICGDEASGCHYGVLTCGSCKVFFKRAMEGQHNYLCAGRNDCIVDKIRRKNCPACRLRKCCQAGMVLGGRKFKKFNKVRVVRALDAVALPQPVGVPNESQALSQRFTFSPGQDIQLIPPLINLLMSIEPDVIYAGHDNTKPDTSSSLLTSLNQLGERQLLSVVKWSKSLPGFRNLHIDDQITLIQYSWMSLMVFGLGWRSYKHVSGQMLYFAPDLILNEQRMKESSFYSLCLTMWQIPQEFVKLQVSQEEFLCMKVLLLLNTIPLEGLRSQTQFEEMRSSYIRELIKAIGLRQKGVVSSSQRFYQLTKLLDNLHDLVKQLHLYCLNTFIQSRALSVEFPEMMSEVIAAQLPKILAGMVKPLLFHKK
Nuclear receptor subfamily 1 group I member 2 (Homo sapiens), sequence (O75469 whole entry, looked up): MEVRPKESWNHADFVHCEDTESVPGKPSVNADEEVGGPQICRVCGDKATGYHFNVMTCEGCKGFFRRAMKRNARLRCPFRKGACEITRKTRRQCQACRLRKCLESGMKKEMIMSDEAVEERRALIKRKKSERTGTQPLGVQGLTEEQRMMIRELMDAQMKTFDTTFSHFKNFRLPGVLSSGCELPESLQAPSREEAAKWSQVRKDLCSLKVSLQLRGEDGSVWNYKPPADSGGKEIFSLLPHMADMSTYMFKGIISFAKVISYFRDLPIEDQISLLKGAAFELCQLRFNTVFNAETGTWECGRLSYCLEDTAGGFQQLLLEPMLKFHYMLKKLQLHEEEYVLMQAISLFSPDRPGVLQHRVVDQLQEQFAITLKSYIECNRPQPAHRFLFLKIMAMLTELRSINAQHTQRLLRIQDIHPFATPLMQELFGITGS
human Thyroid Receptor Alpha (TRa), THRA (gene 7067), sequence (P10827 whole entry, looked up): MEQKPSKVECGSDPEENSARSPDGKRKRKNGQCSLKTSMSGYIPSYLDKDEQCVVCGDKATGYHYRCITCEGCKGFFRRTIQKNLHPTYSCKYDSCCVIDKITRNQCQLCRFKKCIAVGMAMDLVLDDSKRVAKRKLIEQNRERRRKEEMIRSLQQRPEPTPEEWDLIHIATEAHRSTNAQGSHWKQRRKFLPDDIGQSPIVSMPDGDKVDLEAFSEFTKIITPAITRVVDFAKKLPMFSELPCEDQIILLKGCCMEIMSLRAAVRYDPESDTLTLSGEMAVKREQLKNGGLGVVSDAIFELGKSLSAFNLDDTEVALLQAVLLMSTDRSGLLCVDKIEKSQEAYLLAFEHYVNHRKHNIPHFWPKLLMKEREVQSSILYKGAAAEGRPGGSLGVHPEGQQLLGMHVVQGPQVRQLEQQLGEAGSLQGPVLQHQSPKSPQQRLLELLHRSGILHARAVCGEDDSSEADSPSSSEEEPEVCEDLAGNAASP
rat Androgen Receptor (AR), Ar (gene 24208), sequence (P15207 whole entry, looked up): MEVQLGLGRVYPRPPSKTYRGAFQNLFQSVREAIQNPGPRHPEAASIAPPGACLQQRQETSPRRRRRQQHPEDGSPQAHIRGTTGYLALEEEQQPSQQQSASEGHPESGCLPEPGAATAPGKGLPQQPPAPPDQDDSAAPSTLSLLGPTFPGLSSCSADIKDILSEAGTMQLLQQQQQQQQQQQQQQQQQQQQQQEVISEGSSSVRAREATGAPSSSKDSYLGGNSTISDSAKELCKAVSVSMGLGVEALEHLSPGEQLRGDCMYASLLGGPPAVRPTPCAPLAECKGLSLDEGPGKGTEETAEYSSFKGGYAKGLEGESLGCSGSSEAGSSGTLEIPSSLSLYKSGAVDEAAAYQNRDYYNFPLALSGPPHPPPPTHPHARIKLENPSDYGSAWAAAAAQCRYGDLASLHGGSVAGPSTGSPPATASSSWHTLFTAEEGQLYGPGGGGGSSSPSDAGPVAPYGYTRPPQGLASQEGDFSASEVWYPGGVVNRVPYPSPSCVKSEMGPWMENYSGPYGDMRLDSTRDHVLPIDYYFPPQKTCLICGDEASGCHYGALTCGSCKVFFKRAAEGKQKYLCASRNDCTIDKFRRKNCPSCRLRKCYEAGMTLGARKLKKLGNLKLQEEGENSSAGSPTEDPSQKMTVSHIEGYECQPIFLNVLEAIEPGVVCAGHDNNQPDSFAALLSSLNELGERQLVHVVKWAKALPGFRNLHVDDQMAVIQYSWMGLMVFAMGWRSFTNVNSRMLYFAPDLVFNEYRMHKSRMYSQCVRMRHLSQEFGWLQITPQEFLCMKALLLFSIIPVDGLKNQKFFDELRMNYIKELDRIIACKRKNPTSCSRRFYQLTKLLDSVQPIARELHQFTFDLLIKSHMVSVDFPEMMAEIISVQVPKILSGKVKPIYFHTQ
guinea pig Sigma Receptor, Non-selective Binding, SIGMAR1 (gene 100135589), sequence (Q60492 whole entry, looked up): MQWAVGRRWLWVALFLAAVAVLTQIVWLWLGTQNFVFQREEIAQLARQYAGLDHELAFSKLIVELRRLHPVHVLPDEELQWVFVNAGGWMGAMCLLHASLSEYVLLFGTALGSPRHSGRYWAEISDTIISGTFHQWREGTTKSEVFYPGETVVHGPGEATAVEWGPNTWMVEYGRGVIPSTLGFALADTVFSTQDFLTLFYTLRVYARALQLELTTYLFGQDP

With `N#CC(Br)Br` the outcome [1] was “inactive”.
In the case of `COP(=S)(OC)SCN1C(=O)c2ccccc2C1=O`, the outcome [1] is reported as “inactive”.
With `COC(=O)Nc1nc2ccccc2[nH]1` the outcome [1] was “inactive”.
For `OCCCBr`, the outcome [1] was “inactive”.
`CCC(C)c1ccc(O)cc1` (stereo unspecified) was tested, and the AC50 [1] was 16.3 µM (active).
`CC(C)(OOC(C)(C)c1ccccc1)c1ccccc1` was tested, and the AC50 [1] was 3.31 µM (active).
`c1ccc(NNc2ccccc2)cc1` was tested, and the outcome [1] was “inactive” and the outcome [2] was “inactive”.
For `ClCCOCCCl`, the outcome [1] was “inactive”.
For `CC(C)N(Cc1ccccc1)C(=O)C(C)(C)C`, the AC50 [1] was 50 µM (active).
For `Nc1ccc(Oc2ccc(N)cc2)cc1`, the outcome [1] was “inactive” and the outcome [2] was “inactive”.
In the case of `COC(=O)c1ccccc1N`, the outcome [1] is reported as “inactive”.
For `CO[C@@H]1[C@H](OC(=O)NC(=O)CCl)CC[C@]2(CO2)[C@H]1[C@@]1(C)O[C@@H]1CC=C(C)C`, the outcome [1] was “inactive”.
`O=[N+]([O-])C(Br)(CO)CO` was tested, and the outcome [1] was “inactive” and the outcome [2] was “inactive”.
`Cc1cc(N=Nc2ccccc2C)ccc1N` was tested, and the AC50 [1] was 12.1 µM (active), the outcome [2] was “inactive” and the outcome [3] was “inactive”. For the same molecule, the outcome [4] was “inactive”.
With `Cc1ccc([N+](=O)[O-])cc1` the outcome [1] was “inactive”.
For `CN(C)C(=O)Nc1ccc(Cl)cc1`, the outcome [1] was “inactive”.
With `Clc1ccc(Cl)c(Cl)c1` the outcome [1] was “inactive”.
With `Nc1ccc(N=Nc2ccccc2)cc1` the AC50 [1] was 34.6 µM (active).
`CN(C)c1ccccc1` was tested, and the outcome [1] was “inactive”.
`c1ccc2c(c1)oc1ccccc12` was tested, and the outcome [1] was “inactive”.
For `C[C@]12C=CC3=C4CCC(=O)C=C4CC[C@H]3[C@@H]1CC[C@@H]2O`, the AC50 [1] was 370 nM (active) and 12.5 µM (active), the outcome [1] was “inactive” and the AC50 (PGR (gene 5241)) was 0.00382 µM (active). The AC50 [5] was 19.6 µM (active) [middle of 4 runs].
With `Cc1ccc(N)c(N)c1` the outcome [1] was “inactive”.
`CC(C)COC(=O)c1ccccc1C(=O)OCC(C)C` was tested, and the AC50 [1] was 25.9 µM (active) and the outcome [2] was “inactive”.
With `O=C1CCCO1` the outcome [1] was “inactive”.
In the case of `Clc1ccc(C(c2ccc(Cl)cc2)C(Cl)(Cl)Cl)cc1`, the AC50 [1] is reported as 12.7 µM (active).
`CC(C)(O)c1cnn2c(-c3ccc(F)c(-c4c(F)cccc4C#N)c3)cnc2n1` was tested, and the AC50 [1] was 95.8 µM (active).
With `[O-][Cl+]O` the outcome [1] was “inactive”.
For `CC(O)CCO` (stereo unspecified), the outcome [1] was “inactive”.
With `Clc1ccccc1Cl` the outcome [1] was “inactive”.
For `Nc1cc(Cl)cc(C(=O)O)c1Cl`, the outcome [1] was “inactive”.
For `CNC(=O)Oc1cccc2c1OC(C)(C)C2`, the outcome [1] was “inactive”.
With `ClC1=C(Cl)C2(Cl)C3C(Cl)C=CC3C1(Cl)C2(Cl)Cl` (stereo unspecified) the outcome [1] was “inactive”.
In the case of `Oc1ccc2ccc3cccc4ccc1c2c34`, the AC50 [1] is reported as 12.3 µM (active), the outcome [2] is reported as “inactive” and the outcome (PGR (gene 5241)) is reported as “inactive”. For the same molecule, the AC50 [6] was 4.96 µM (active).
In the case of `Cc1cccc(N)c1N`, the outcome [1] is reported as “inactive”, the outcome [2] is reported as “inactive” and the outcome [5] is reported as “inactive”.
For `C[N+](C)(C)CC1CO1` (stereo unspecified), the outcome [1] was “inactive” and the outcome [7] was “inactive”.
`Clc1ccc(C(c2ccc(Cl)cc2)C(Cl)Cl)cc1` was tested, and the outcome [2] was “inactive” and the outcome [3] was “inactive”.
In the case of `CCCCCCCCCCCCCN1CC(C)OC(C)C1` (stereo unspecified), the outcome [1] is reported as “inactive”, the outcome [7] is reported as “inactive” and the AC50 [8] is reported as 0.0622 µM (active).

From PubChem BioAssay (EPA / NIEHS)
